Screening results: PubChem BioAssay, The Scripps Research Institute Molecular Screening Center
UHRF1 MBD2 ctr = human UHRF1 methylated DNA binding inhibitors; UHRF1 binding to methylated oligo, TR-FRET; hit rate 0.75% among 370,000; inhibition, % at 4.4 µM; AID 687016;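 note: UHRF1 SRA domain binding a hemimethylated CpG hairpin DNA probe; 0% = median of test compound wells and 100% = reference inhibitor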
Target sequence (Q96T88 whole entry, looked up, the tested form may be a part): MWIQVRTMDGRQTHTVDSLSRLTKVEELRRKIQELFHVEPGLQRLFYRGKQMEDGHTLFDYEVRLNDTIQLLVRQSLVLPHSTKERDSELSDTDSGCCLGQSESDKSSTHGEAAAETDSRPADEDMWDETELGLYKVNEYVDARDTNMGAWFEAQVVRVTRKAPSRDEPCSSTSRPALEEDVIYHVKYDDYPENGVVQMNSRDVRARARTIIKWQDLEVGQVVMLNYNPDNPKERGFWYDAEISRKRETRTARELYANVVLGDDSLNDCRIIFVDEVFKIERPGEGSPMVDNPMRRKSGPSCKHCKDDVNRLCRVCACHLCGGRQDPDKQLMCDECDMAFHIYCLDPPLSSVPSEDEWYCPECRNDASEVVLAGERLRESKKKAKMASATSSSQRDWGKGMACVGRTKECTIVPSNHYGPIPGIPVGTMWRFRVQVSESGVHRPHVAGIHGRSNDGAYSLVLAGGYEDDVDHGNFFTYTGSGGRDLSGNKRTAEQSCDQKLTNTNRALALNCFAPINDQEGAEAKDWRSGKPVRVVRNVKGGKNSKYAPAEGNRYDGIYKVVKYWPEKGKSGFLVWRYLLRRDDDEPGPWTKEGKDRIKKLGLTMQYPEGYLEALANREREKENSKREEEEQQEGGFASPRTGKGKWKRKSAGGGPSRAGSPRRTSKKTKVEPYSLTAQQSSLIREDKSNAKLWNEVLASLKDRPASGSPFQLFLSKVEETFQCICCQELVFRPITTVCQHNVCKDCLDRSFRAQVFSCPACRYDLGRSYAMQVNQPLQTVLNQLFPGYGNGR
LEDGF integ inh = blocks HIV-1 LEDGF/p75-dependent DNA integration | TR-FRET IN-LEDGF/p75 DNA integration, Eu/Cy5 | hit rate 0.64% among 370,000 | AID 743269 | inhibition, % at 3.7 µM;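 active = inhibition above the screen-wide mean plus 3 SD, cut at about 13% in these data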;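 note: signal is the Cy5 over europium emission ratio at 671 and 618 nm; 0% = plate median of compound wells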
MBD2 inh = MBD2-methylated oligo binding inhibition; TR-FRET, MBD2 binding to methylated oligonucleotide; inhibition, % at 4.4 µM; hit rate 0.31% among 370,000; in the data active = inhibition above about 13%
PRMT1 inh = inhibitors of human PRMT1. hit rate 1.3% among 370,000. recombinant PRMT1, activity-based probe fluorescence polarization. Q99873. inhibition, % at 2.79 µM;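 active = inhibition above about 21% made by adding two undisclosed values, limit read from the data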
PRMT1 inh conf = PRMT1 (human) inhibition, FP confirmation; shares compounds with PRMT1 inh; recombinant His-PRMT1, activity-based probe fluorescence polarization; inhibition, % at 2.79 µM; hit rate 42% among 3,300; AID 687036;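 active = mean inhibition across replicates above the hit cutoff derived for the earlier primary screen, cut at about 22% in these data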
UHRF1 DNA bind = counter-screen for MBD2 inhibitors: human UHRF1 methylated DNA binding inhibitors. shares compounds with MBD2 inh. UHRF1 binding to methylated oligonucleotide, TR-FRET. inhibition, % at 4.4 µM. hit rate 25% among 1,000;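 note: UHRF1 SRA domain binding a labeled hemimethylated CpG hairpin DNA; 0% = vehicle only and 100% = reference inhibitor with vehicle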
MBD2 DBD conf = MBD2-DBD methyl-DNA binding inhibition, TR-FRET confirmation | hit rate 26% among 1,000 | shares compounds with MBD2 inh | inhibition, % at 4.4 µM | AID 720531 | TR-FRET MBD2-DBD binding to methylated oligonucleotide; in the data active = inhibition above about 14%
Numbers without * were called inactive; / = no result shown; ! = repeats disagree. Sampled rows, rich in hits. Any-hit rate of the full collection: about 2.5%. Cut-off read from the data, not from the text of the source, unless noted: active = inhibition above about 21%; inactive = the rest.

SMILES	UHRF1 MBD2 ctr	LEDGF integ inh	MBD2 inh	PRMT1 inh	PRMT1 inh conf	others
Cc1cccc(N2CCc3c2nc2ccccc2c3N)c1	-2.2	-1.9	4.6	32.5*!	8.1
C=CC12CN(C)C3C4COC(CC41)C1(C(=O)Nc4ccccc41)C32 (stereo not drawn)	1.1	-0.5	1.8	-10.1	/
Cc1ccc2c(c1)NP(=S)(Oc1ccccc1)N2 (stereo not drawn)	-2.3	0.7	-1.4	0.8	/
C=CCNC(=S)/N=C/c1c(O)[nH]c(=O)[nH]c1=O	1.4	-6.1	-0.9	14.7	/
Cn1cccc1/C=C1/C(=O)NC(=O)N(Cc2ccc(F)cc2)C1=O	20.0	0.7	-0.9	5.9	/
Cc1cc(C)c(C)c(C(O)(C(=O)O)c2ccccc2)c1 (stereo not drawn)	-0.4	2.0	2.4	-0.6	/
NN=C(N)N	2.2	4.6	-1.6	-2.9	/
COP(=S)(OC)SCN1C(=O)c2ccccc2C1=O	-1.5	2.8	-1.5	59.0*	75.6*
N#Cc1c(/N=C/C2C(=O)NC(=S)NC2=O)sc2c1CCCC2	-1.7	-5.1	-0.2	25.5*	6.6
C[C@H](CO)N1C[C@H](C)[C@@H](CN(C)C(=O)Oc2ccc3ccccc3c2)OCc2cn(nn2)CCCC1=O	1.3	6.5	2.9	2.3	/
Cc1cc(N2CCNC[C@H]2C)ccc1N1CC[C@@H](O)C1	-3.3	0.2	-6.2	51.0*	7.9
Nc1ccc2nonc2c1[N+](=O)[O-]	-17.1	-2.4	-12.6	92.3*	78.5*
CCOC(=O)c1cc(C)sc1/N=C/C1C(=O)NC(=S)NC1=O	1.8	0.2	4.6	85.8*	9.3
CCOC(=O)CNC(=O)CSP(=S)(OCC)OCC	0.3	-2.2	-1.1	-1.4	/
COCCNC(=O)c1c(N)n(Cc2ccco2)c2nc3ccccc3nc12	-13.0	3.3	-4.3	11.6	/
Cc1ccc(OP2(=O)Nc3cc(C)c(C)cc3S2)cc1 (stereo not drawn)	1.8	-4.9	3.2	67.5*	60.2*
Cc1ccc(N2C(=O)NC(=O)/C(=C\c3cccn3C(C)(C)C)C2=O)cc1	-1.2	2.9	-5.8	1.6	/
COC(=O)C1=C(c2ccc3ccccc3c2)C[C@@H]2CC[C@H]1N2C(=O)NC(C)C	-1.5	2.2	-3.7	0.8	/
COC(=O)C1=C(c2ccc(-c3ccccc3)c(F)c2)C[C@@H]2CC[C@H]1N2C(=O)NCc1ccco1	-0.3	1.3	-4.0	-2.0	/
NC(=S)/N=C/c1c(O)[nH]c(=O)[nH]c1=O	-6.9	-0.5	-0.8	34.4*	4.0
COc1ccc(N2C(=O)/C(=C/c3ccc(OC)c(OC)c3)C(=O)NC2=S)cc1	0.3	0.6	-5.1	41.1*	49.0*
CCN(CC)CC(O)c1ccc(C2CCCC2)cc1 (stereo not drawn)	-2.4	3.2	1.3	-3.1	/
COC(=O)COc1ccc(/C=C2\C(=O)NC(=S)N(c3ccc(C)cc3)C2=O)cc1OC	2.0	-4.5	-3.6	31.6*	27.0*
O=[N+]([O-])c1ccc(NCc2ccccc2)c2nonc12	-23.8	-8.6	-22.7	167.6*	158.7*
COC(=O)C1=C(c2ccc(F)cc2F)C[C@@H]2CC[C@H]1N2C(=O)NCCOc1ccccc1	-3.3	2.1	1.1	-0.4	/
SMILES	UHRF1 MBD2 ctr	LEDGF integ inh	MBD2 inh	PRMT1 inh	PRMT1 inh conf	others
CC[C@H]1c2ccccc2[C@@H]2CC[C@H]1N2c1ccccc1	-0.1	-2.2	-6.0	-0.1	/
CC(C)c1ccc(N2C(=O)CC(=O)NC2=O)cc1	3.7	-3.5	3.8	5.0	/
O=C(O)Cn1cc(/C=C2\C(=O)NC(=O)N(Cc3ccco3)C2=O)c2ccccc21	85.2*	86.2*	24.9*	27.5*	20.4	UHRF1 DNA bind=56.5*;MBD2 DBD conf=18.1*
O=C(OCC(=O)c1ccc([N+](=O)[O-])cc1)/C(=C/c1ccc(Cl)cc1)NC(=O)c1ccccc1	1.8	1.9	-3.3	46.4*	2.9
CC1CC2(C)C(CCC3C2CCC2(C)C(OP(=O)(N4CC4)N4CC4)CCC32)CC1=O (stereo not drawn)	1.8	-6.1	2.2	-0.1	/
N#CSCC(=O)N1c2ccccc2CCc2ccccc21	-6.2	4.1	-6.1	57.7*	49.8*
COc1cc(/C=C2\C(=O)NC(=O)N(c3ccccc3)C2=O)cc(OC)c1OC	1.8	3.6	6.4	5.8	/
CNC(=O)CSP(=S)(OC)OC	-3.2	4.0	2.2	32.2*	28.7*
CC12C=CC(=O)CC1CCC1C2CCC2(C)C(O)C(O)CC12 (stereo not drawn)	0.6	-1.3	-3.0	4.5	/
NS(=O)(=O)c1ccc(-c2ccc(C=C3C(=O)NC(=O)NC3=O)o2)cc1	-2.2	4.6	-6.6	19.5	/
Cn1cnc([N+](=O)[O-])c1Sc1ccc([N+](=O)[O-])cc1	4.3	-8.3	-7.6	47.5*	12.5
C=CCNC(=O)c1c(N)n(Cc2ccco2)c2nc3ccccc3nc12	-9.5	5.4	-5.5	25.4*	9.3
Cc1ccc(C(O)P(=O)(Oc2ccccc2)Oc2ccccc2)cc1 (stereo not drawn)	-1.3	-1.3	-1.0	0.1	/
COc1cccc2c1C(=O)c1c(O)c3c(c(O)c1C2=O)CC(O)(C(C)=NO)CC3OC1CC(N)C(O)C(C)O1 (stereo not drawn)	95.1*	-0.2	109.1*	145.5*	138.8*	UHRF1 DNA bind=99.6*;MBD2 DBD conf=108.9*
O=C1C2CC=CCC2C(=O)N1SC(Cl)(Cl)Cl (stereo not drawn)	3.7	0.7	0.5	75.1*	86.6*
CC1=NN(c2ccccc2)C(=O)C1/C=C1\C(=O)NC(=O)N(c2cc(C)cc(C)c2)C1=O (stereo not drawn)	-4.8	5.0	-7.7	3.0	/
Cc1cc(C)[n+](CCCC[n+]2c(C)cc(C)cc2C)c(C)c1	-2.9	-0.5	0.7	0.1	/
O=C1NC(=O)C(=Cc2ccccc2[N+](=O)[O-])C(=O)N1	-8.3	0.0	-3.7	13.6	/
CC/C(=N\N1CCCCCC1)c1c(O)n(-c2ccccc2C)c(=O)[nH]c1=O	-3.4	3.2	0.7	-2.3	/
O=C1NC(=O)C(=Cc2ccc(SC3CCCCC3)o2)C(=O)N1	2.4	5.6	1.0	26.4*	4.1
Cc1cccc(C)c1-n1nnnc1C(C1CC1)N1CCC2(CC1)C(=O)NCN2c1ccccc1 (stereo not drawn)	1.9	-1.9	-0.2	-1.5	/
